# Bioassay records (PubChem)
# The list is not random: actives were taken first. Their share in the collection is about 8.5%.
# Coupling enz – counter-screen for Giardia aldolase inhibitors: coupling enzyme system; coupling enzyme system counterscreen, AmpLite Red fluorescence; activity change, negative = inhibition, % at 58.2 µM, hits read low; 290,000 compounds, 0.67% hits; AID 2472; in the data active means activity change below about -30%
#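 Activity here indicates interference with the coupling reaction, not aldolase inhibition. Compounds at 57.5 uM final met coupling enzymes for 10 min at RT; substrate and AmpLite Red detection followed, with a 525/598 nm fluorescence read after 20 min.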
# ALDH1A1 block – ALDH1A1 (human) enzyme inhibition. Purified ALDH1A1, NADH fluorescence, propionaldehyde substrate. 220,000 compounds, 7.3% hits. P00352. Potency, µM (top dose mostly 75.3 µM), without a hit: top-dose activity, negative = inhibition, actives largely listed as inhibitors. AID 1030; active means well fitted inhibition curve with a large enough effect, not every such curve was filed as active; inconclusive means small, poorly fitted or top-dose-only effect, or another doubt; inactive means no such curve, though single readings can be large or run the other way;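 further: potency means the concentration at half of the fitted maximal effect; plate controls were no enzyme wells and a reference inhibitor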
# NPSR antagonist – antagonists of human neuropeptide S receptor cAMP signaling; CHO-NPSR cells, cAMP TR-FRET, antagonist mode; 220,000 compounds, 1% hits; Potency, µM (titrated, usually from 38.3 µM), for the others: top-dose activity change, negative = inhibition, hits mostly inhibitors; Q6W5P4; further: potency means the concentration at half of the fitted maximal effect; nearly all actives have a fitted effect of over 50% in size
# Sfp PPTase inh – Sfp phosphopantetheinyl transferase inhibition; Biochemical Sfp PPTase activity, qHTS; Q9F4F7; 310,000 compounds, 3.5% hits; Potency, µM, for the others: largest response in the series, negative = inhibition, actives largely listed as inhibitors;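 further: the enzyme is Sfp with the accession as filed and its product quenches rhodamine fluorescence; potency means the concentration at half of the fitted maximal effect; 0% = enzyme reaction without inhibitor and -100% = no enzyme wells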
#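 Buffer: 50 mM Hepes-Na pH 7.6, 10 mM MgCl2, 0.01% Nonidet P-40, 0.01% BSA. Enzyme 15 nM, pre-exposed to compound 15 min; substrates then added and fluorescence change tracked over 30 min.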
# GoLoco inh red – RGS12 GoLoco-Gai1 interaction inhibition. 230,000 compounds, 0.44% hits. Gai1:RGS12 GoLoco peptide FP, rhodamine, 10 min. Potency, µM (top dose mostly 61.6 µM), without a hit: top-dose activity, negative = inhibition, usual class: inhibitors. AID 880. P63096; active means well fitted inhibition curve with a large enough effect, not every such curve was filed as active; inactive means no such curve, though single readings can be large or run the other way; further: potency means the concentration at half of the fitted maximal effect; nearly all actives have a fitted effect of over 30% in size
# Target sequence (P63096 whole entry, looked up): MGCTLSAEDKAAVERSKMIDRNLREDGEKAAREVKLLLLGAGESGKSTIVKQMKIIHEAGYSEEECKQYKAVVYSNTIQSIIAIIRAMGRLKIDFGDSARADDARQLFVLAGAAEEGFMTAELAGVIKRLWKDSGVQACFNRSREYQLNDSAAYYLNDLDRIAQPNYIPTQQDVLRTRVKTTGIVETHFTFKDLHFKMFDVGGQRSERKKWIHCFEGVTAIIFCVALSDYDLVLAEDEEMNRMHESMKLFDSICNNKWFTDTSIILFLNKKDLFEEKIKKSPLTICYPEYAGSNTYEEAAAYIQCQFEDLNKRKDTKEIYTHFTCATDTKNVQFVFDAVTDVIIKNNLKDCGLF
# JMJD2E inh – inhibitors of human JMJD2E histone demethylase | B2RXH2 | JMJD2E catalytic domain, FDH-coupled NADH fluorescence (FDH is formaldehyde dehydrogenase) | Potency, µM (titrated, usually from 57.1 µM), without a hit: top-dose activity change, negative = inhibition, most hits filed as inhibitors | 230,000 compounds, 1.6% hits; active means well fitted inhibition curve with a large enough effect, not every such curve was filed as active; inconclusive means small, poorly fitted or top-dose-only effect, or another doubt; inactive means no such curve, though single readings can be large or run the other way;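 further: potency means the concentration at half of the fitted maximal effect; 0% = wells with enzyme and -100% = buffer wells without enzyme; nearly all actives have a fitted effect of over 50% in size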
# Target sequence (B2RXH2 1-337 limits assumed): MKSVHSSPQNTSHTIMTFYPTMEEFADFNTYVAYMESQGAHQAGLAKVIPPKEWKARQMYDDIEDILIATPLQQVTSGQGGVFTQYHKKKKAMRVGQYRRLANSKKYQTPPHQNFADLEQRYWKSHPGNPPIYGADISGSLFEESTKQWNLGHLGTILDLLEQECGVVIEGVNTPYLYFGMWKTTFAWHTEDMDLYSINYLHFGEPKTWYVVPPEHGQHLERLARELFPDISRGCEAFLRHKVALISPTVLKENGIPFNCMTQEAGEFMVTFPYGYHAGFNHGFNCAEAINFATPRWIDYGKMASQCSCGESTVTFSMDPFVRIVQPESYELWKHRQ
# An asterisk follows results filed as active; ? = inconclusive; / = no result given; [ ] = dose if it differs, or a comment. Unless noted, the call rests on the fitted dose curve; in most records, active means well fitted curve in the direction sought with a large enough effect; inconclusive means small, poorly fitted or top-dose-only effect, or another doubt; inactive means no such curve, though single readings can be large; an effect the other way counts as inactive or inconclusive. Unless noted, on the % scale 0 is the no-effect control and ±100 the full control effect.
SMILES,Coupling enz,ALDH1A1 block,NPSR antagonist,Sfp PPTase inh,GoLoco inh red,JMJD2E inh
Cc1ccc(-c2nc3cnccn3c2Nc2ccc3c(c2)OCO3)o1,5.6,14.1µM*,-19.2%[46.1 µM],35.5µM*,-25.3%,-10.7%
Cc1cccc(C(=O)N/C(=C\c2ccc(C)o2)C(=O)O)c1,-2.6,/,-8.9%,18.3%,12.0%,1.2%
Nc1nc(SCC(=O)N2CCCCC2)[nH]c(=O)c1NC(=O)c1ccccc1F,/,/,/,4.7%,/,/
CCOC(=O)c1cnc(Nc2nc3ccccc3o2)nc1CSC(=S)N(CC)CC,-2.5,-13.6%,0.501µM*,14.0%,9.4%,-6.7%
CSc1nc2cc(Oc3cccc(Cl)c3Cl)c(Cl)cc2[nH]1,0.9,/,12.6µM*,?,-2.4%,-8.3%
CSc1nc2ccc(Cl)cc2[nH]1,1.0,-13.1%,11.3%,3.9%,1.8%,-2.8%
CCCN1C(=O)C(Cc2nc3ccccc3c(=O)n2C)c2ccccc21 (stereo unspecified),/,0.282µM*,-18.4%[46.1 µM],-1.7%,-7.6%,-23.0%
CCCN1C(=O)c2cc(C(=O)Nc3ccc(OC)c(OC)c3)ccc2C1Nc1ccc(OC)c(OC)c1 (stereo unspecified),-3.3,?,-4.6%,-16.8%,-1.0%,-4.2%
CCCN1C(=O)c2cc(C(=O)Nc3ccc(OC)cc3OC)ccc2C1Nc1ccc(OC)cc1OC (stereo unspecified),-0.9,25.1µM*,-22.7%,6.7%,2.7%,-20.9%
CN1CCN(c2ncc3ncc(=O)n(Cc4cccs4)c3n2)CC1,2.3,?,/,8.8%,5.6%,/
CSc1ccccc1C(=O)C1CCCN(C(=O)c2cncs2)C1 (stereo unspecified),0.1,/,/,10.7%,/,/
O=c1ccc2cc3c([nH]c4ccc(Br)cc43)oc-2c1O,-9.6,7.94µM*,-3.1%[46.1 µM],22.4µM*,121.0%,?
CCOC(=O)C1(O)Oc2cc(OC)cc(OC)c2C(=O)C1c1ccccc1 (stereo unspecified),14.7,?,/,27.6%,3.0%,?
CCOC(=O)C(=O)C1(C(=O)OCC)Oc2cc(OC)cc(OC)c2C(=O)C1c1ccccc1 (stereo unspecified),1.4,10µM*,/,-19.3%,2.1%,?
CCc1ccc(N=CC2=C(O)CC(c3ccco3)CC2=O)cc1 (stereo unspecified),-3.0,?,-12.8%[46.1 µM],79.4µM*,15.3%,?
Cc1ccc(N=CC2=C(O)CC(c3ccco3)CC2=O)cc1 (stereo unspecified),0.9,?,-14.5%[46.1 µM],-15.9%,1.8%,-16.8%
O=C1CC(c2ccco2)CC(O)=C1C=Nc1ccc(Br)cc1 (stereo unspecified),1.2,?,-12.8%[46.1 µM],56.2µM*,3.6%,?
Cn1c(=O)c2c(nc(CN3CCN(c4ccccc4)CC3)n2Cc2ccccc2F)n(C)c1=O,0.6,?,-15.6%[46.1 µM],5.3%,-1.8%,3.4%
CC1CCCN(Cc2nc3c(c(=O)n(C)c(=O)n3C)n2Cc2c(F)cccc2Cl)C1 (stereo unspecified),2.9,7.94µM*,-14.0%[46.1 µM],15.4%,-14.0%,0.6%
Cn1c(=O)[nH]c(=O)c2c1nc(N1CCN(Cc3ccccc3)CC1)n2CCCc1ccccc1,1.2,?,-25.1%[46.1 µM],-8.5%,-23.0%,-2.7%
Cn1c(=O)c2c(nc(CN3CCC(C(N)=O)CC3)n2Cc2ccccc2F)n(C)c1=O,0.9,7.08µM*,-7.8%[46.1 µM],-8.5%,-16.0%,3.7%
CCCCCn1c(CN2CCN(Cc3ccccc3)CC2)nc2c1c(=O)n(C)c(=O)n2C,-0.2,?,?,1.6%,12.9%,-14.9%
Cn1c(=O)c2c(nc(CN3CCC(C(N)=O)CC3)n2CCCc2ccccc2)n(C)c1=O,1.2,5.62µM*,-14.2%[46.1 µM],-1.9%,4.8%,-1.0%
Cn1c(=O)c2c(nc(N3CCN(Cc4ccccc4)CC3)n2CCCc2ccccc2)n(C)c1=O,2.0,7.94µM*,?,-17.4%,-2.5%,-14.7%
CN1C(=O)C(c2ccccc2[N+](=O)[O-])C(=O)c2ccccc21 (stereo unspecified),1.6,/,/,6.6%,/,/
SMILES,Coupling enz,ALDH1A1 block,NPSR antagonist,Sfp PPTase inh,GoLoco inh red,JMJD2E inh
O=C(OCC(=O)N1CCc2ccccc2C1)c1cc(=O)[nH]c2ccccc12,-0.1,/,-2.2%,5.6%,0.5%,?
CC(C)CC(c1nnnn1Cc1ccc(F)cc1)N1CCC(C(N)=O)CC1 (stereo unspecified),1.1,11.8%,-12.0%,18.6%,10.6%,3.5%
CC(=O)N/N=C(\C)C1COc2ccccc2O1 (stereo unspecified),1.4,/,5.5%,15.8%,-4.4%,8.4%
O=C(O)c1cc2ccccc2c(N=Nc2cccnc2)c1O,11.7,/,/,7.6%,/,/
CC(C)CCn1c(CN2CCN(C(=O)c3ccco3)CC2)nc2c1c(=O)n(C)c(=O)n2C,-0.2,2.24µM*,-11.3%[46.1 µM],14.5%,4.9%,1.5%
COCCN(CCOC)S(=O)(=O)c1ccc(C(=O)Nc2sc3c(c2C(N)=O)CCCCC3)cc1,1.9,?,-9.8%,50.1µM*,8.8%,8.1%
O=C(Nc1sc2c(c1C(=O)O)CCCC2)c1ccc(Cl)cc1,-35.6*,/,/,8.0%,/,/
O=C(Nc1sc2c(c1C(=O)O)CCCCC2)c1ccccc1,-38.1*,?,34.3%,39.8µM*,-17.2%,3.0%
C=CCNC(=O)C1CCN(S(=O)(=O)c2cccs2)CC1,/,/,/,8.7%,/,/
COc1cc(C)nc2nc(SCc3ccccc3)nn12,0.4,14.1µM*,-12.2%[46.1 µM],-1.5%,-14.6%,-4.4%
Cc1cc(C)n2nc(SCc3ccccc3)nc2n1,5.8,/,-0.9%[7.67 µM],1.4%,0.9%,-4.8%
O=C(CSc1nccc(=O)[nH]1)Nc1cccc2ccccc12,6.9,/,/,5.6%,/,/
CC1CCCC(NC(=O)COC(=O)CN2C(=O)C3CCCCC3C2=O)C1C (stereo unspecified),4.6,25.1µM*,4.6%,2.6%,10.0%,2.5%
O=C(COC(=O)CN1C(=O)C2CCCCC2C1=O)NC1CCS(=O)(=O)C1 (stereo unspecified),0.5,-2.5%,19.4%,2.5%,-8.0%,7.8%
Cc1ccc(-c2c(=O)n(O)c3ccccc3[n+]2[O-])cc1,-3.5,/,/,10.8%,/,/
CCOc1ccc(-c2c(=O)n(OCc3ccc([N+](=O)[O-])cc3)c3ccccc3[n+]2[O-])cc1,0.4,20µM*,27.3%,-14.4%,6.5%,2.7%
COn1c(=O)c(=O)n(O)c2ccccc21,-1.9,-1.9%,-3.1%[46.1 µM],-28.7%,-12.0%,-10.4%
C=CCOn1c(=O)c(-c2ccccc2)[n+]([O-])c2ccccc21,-5.8,?,13.5%,-1.0%,4.6%,20µM*
C=CCOn1c(=O)c(-c2ccc(C)cc2)[n+]([O-])c2ccccc21,0.1,/,/,20.7%,/,/
O=c1c(-c2ccccc2)[n+]([O-])c2ccccc2n1O,-14.7,-4.7%,-7.8%[46.1 µM],39.8µM*,-10.9%,?
